ALR H2O2 inh: blocks human ALR sulfhydryl oxidase activity. P55789. purified ALR, DTT oxidation, H2O2 HRP-luminol luminescence. inhibition, % (no concentration beside the values). 3.8% of 290,000 active;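 active means mean replicate inhibition above about 79%, with every replicate also reaching it, limit read from the data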
PfM18AAP inh: blocks P. falciparum M18 aspartyl aminopeptidase; inhibition, % at 7.35 µM; recombinant PfM18AAP, H-Glu-NHMec fluorogenic cleavage; AID 1822; 1.2% of 290,000 active;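 active means inhibition above the campaign mean inhibition over all tested compounds plus 3 SD, cut at about 28% in these data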;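 further: 0% = plate median of test compound wells and 100% = 2 mM ZnCl2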
PHOSPHO1 inh: inhibitors of human PHOSPHO1 phosphatase | inhibition, % at 13.3 µM | recombinant PHOSPHO1, absorbance phosphatase assay | Q8TCT1 | 1.1% of 290,000 active; in the data active means inhibition above about 60%
Target sequence (Q8TCT1 whole entry, looked up): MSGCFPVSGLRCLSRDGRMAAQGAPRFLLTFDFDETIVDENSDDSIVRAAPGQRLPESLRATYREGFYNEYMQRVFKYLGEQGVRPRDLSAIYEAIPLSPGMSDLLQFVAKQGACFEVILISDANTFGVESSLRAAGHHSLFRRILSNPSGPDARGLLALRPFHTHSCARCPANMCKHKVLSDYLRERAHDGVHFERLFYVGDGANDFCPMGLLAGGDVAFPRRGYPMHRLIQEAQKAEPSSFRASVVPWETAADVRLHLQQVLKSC
Cardio protect: modulators protecting cardiomyocytes from myocardial damage; H9c2 cardiomyocytes, H2O2 injury protection, ATPLite, 2 h; protection from H2O2 cell death, % at 20 µM; 0.63% of 360,000 active; AID 588492;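 active means compounds giving at least 50% protection of heart cells from peroxide-induced death in the single-dose screen, raw or plate-pattern-corrected value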;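 further: 0% = DMSO wells with peroxide and 100% = DMSO wells without peroxide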
PfGluPho inh: PfG6PD (Plasmodium falciparum) enzyme inhibition; inhibition, % at 20 µM; PfGluPho enzyme, NADPH resazurin-diaphorase fluorescence; 0.78% of 350,000 active; AID 504690;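 active means inhibition reaching at least a set limit at 20 µM in the primary screen, cut at about 59% in these data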;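 further: 0% = DMSO wells with substrate and 100% = DMSO wells lacking glucose-6-phosphate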
* hit, by the source's call. In the library only some 5.6% were active in any assay of this set; here they are far more common.

`Cc1noc(C)c1NC(=O)N(C)C[C@@H]1OCc2cnnn2CCCC(=O)N([C@@H](C)CO)C[C@@H]1C` gave Cardio protect 0 and PfGluPho inh 14.
Screening Cc1ccc(SCc2cn3ccccc3n2)cc1 returned ALR H2O2 inh 7, PfM18AAP inh 2, PHOSPHO1 inh 16, Cardio protect -12 and PfGluPho inh 4.
`CCOC(=O)CSC1=NC(=O)/C(=C/c2ccc(OC)cc2)S1` gave ALR H2O2 inh 99*, PfM18AAP inh 21, PHOSPHO1 inh -1, Cardio protect 12 and PfGluPho inh 45.
CN(c1ccccc1)S(=O)(=O)c1cccc(NC(=O)C2=NNC(=O)CC2)c1 was read as ALR H2O2 inh -11, Cardio protect -8 and PfGluPho inh -2.
Screening COC(=O)c1ccc(C2C(C(=O)c3cc4ccccc4o3)=C(O)C(=O)N2CCN2CCOCC2)cc1 (configuration not stated) returned ALR H2O2 inh 4, PfM18AAP inh 1, PHOSPHO1 inh 34, Cardio protect 0 and PfGluPho inh -5.
`Cc1nc(C)c(-c2csc(Nc3ccc(F)cc3)n2)s1` gave ALR H2O2 inh 94*, PfM18AAP inh 4, PHOSPHO1 inh 46, Cardio protect -13 and PfGluPho inh 26.
Screening C=CCn1c(C)nc2c(sc3nc4c(cc32)COC(C)(C)C4)c1=O returned ALR H2O2 inh 31, PfM18AAP inh -12, PHOSPHO1 inh 28, Cardio protect 3 and PfGluPho inh 6.
O=C(c1ccc(F)cc1)c1c[nH]c(C(=O)NCCCN2CCOCC2)c1 was read as ALR H2O2 inh -5, PfM18AAP inh 0, PHOSPHO1 inh 5, Cardio protect -5 and PfGluPho inh -21.
Screening CN1C(=O)CC(NNC(=O)c2ccc(Cl)cc2)C1=O (configuration not stated) returned ALR H2O2 inh 90*, PfM18AAP inh 1, PHOSPHO1 inh 8, Cardio protect -1 and PfGluPho inh -3.
CN1CCN(C=NC2=NN(c3cccc(C(F)(F)F)c3)CC2)CC1 was read as ALR H2O2 inh 99*, PfM18AAP inh -2, PHOSPHO1 inh -23, Cardio protect 5 and PfGluPho inh 21.
`CC1CCN(C(=O)c2[nH]cnc2C(=O)NCc2ccccc2)CC1` gave ALR H2O2 inh 5, Cardio protect 6 and PfGluPho inh -5.
COc1cc(F)cc(-c2ccc3c(c2)c(C#Cc2ccsc2)c(-c2cc(OC)cc(OC)c2)n3C)c1 was read as ALR H2O2 inh -5, Cardio protect -4 and PfGluPho inh -19.
For COc1cc(C)c(NC(=O)Cc2ccsc2)cc1OC the results were ALR H2O2 inh -25, PfM18AAP inh -1, PHOSPHO1 inh 3, Cardio protect -3 and PfGluPho inh -1.
For O=C1NCCC/C1=N\Nc1ccc(Br)cc1 the results were ALR H2O2 inh 99*, PfM18AAP inh 14, PHOSPHO1 inh 20, Cardio protect 2 and PfGluPho inh 1.
For CC1(C)Cc2ccccc2-c2n[nH]c(=S)n21 the results were ALR H2O2 inh 51, PfM18AAP inh 1, PHOSPHO1 inh 96*, Cardio protect 0 and PfGluPho inh 52.
For Nc1ccc(S(=O)(=O)NN=Cc2ccccc2[N+](=O)[O-])cc1 the results were Cardio protect 1 and PfGluPho inh 9.
CCOc1ccc(NC(=O)Cn2cncc2-c2ccc([N+](=O)[O-])cc2)cc1 was read as ALR H2O2 inh -3, PfM18AAP inh 7, PHOSPHO1 inh -11, Cardio protect -15 and PfGluPho inh -5.
`O=C(NC1CCCC1)c1sc(=S)n2c1[nH]c(=O)c1ccccc12` gave ALR H2O2 inh 55, PfM18AAP inh 14, PHOSPHO1 inh 50, Cardio protect -8 and PfGluPho inh 5.
Screening O=c1c(C(c2ccc(Cl)cc2)c2c(O)nc3n(c2=O)CCCS3)c(O)nc2n1CCCS2 returned ALR H2O2 inh 4, PfM18AAP inh -8, PHOSPHO1 inh -25, Cardio protect -5 and PfGluPho inh -18.
For COc1ccc2oc(=O)c(C(=O)OCc3ccccc3)cc2c1 the results were ALR H2O2 inh -2, PfM18AAP inh 7, PHOSPHO1 inh 24, Cardio protect -4 and PfGluPho inh 9.
COc1cccc(-n2cnnn2)c1 was read as PfM18AAP inh -21, PHOSPHO1 inh -9, Cardio protect 2 and PfGluPho inh -8.
For CCOC(=O)c1sc(N)c(C#N)c1CSc1nnc(C2CCCCC2)n1N the results were PfM18AAP inh 11, PHOSPHO1 inh 88*, Cardio protect 0 and PfGluPho inh 11.
